This is a sample that favours compounds with a hit; in the whole collection about 21% have one here.
Pf growth 96h = Primary qHTS for delayed death inhibitors of the malarial parasite plastid, 96 hour incubation; P. falciparum luciferase reporter growth, 96 h; Potency, µM (series often up to 28.7 µM), inactives show top-dose activity change, negative = inhibition, usual class: inhibitors; actives 6.9% (n = 320,000); further: potency means the concentration at half of the fitted maximal effect; on the % scale 0 is the no-effect control and ±100 the full control effect
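Luminescence readout: decreased luciferase signal marks inhibited growth of reporter-expressing P. falciparum in infected red cells (2% hematocrit, 0.05% parasitemia final), exposed to compound two generations (96 h, 37 C, 5% CO2).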
NS1 inh = qHTS Assay for Inhibitors of Influenza NS1 Protein Function. Potency, µM (doses to about 46.1 µM), inactives show at the highest dose activity, positive = more growth. actives 0.4% (n = 270,000); calls by dose curve; further: potency means the concentration at half of the fitted maximal effect; actives are rising curves; nearly all actives have a fitted effect of over 50% in size
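S. cerevisiae expressing influenza A NS1, grown in glucose, washed, then diluted 1:100 into pH 6.0 -URA galactose medium with 23 nl compound. Growth recovery read as OD600; NS1-free strain serves as control.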
Shiga inhibitor = A qHTS for Small Molecule Inhibitors of Shiga Toxin | Vero cells, Shiga toxin protein synthesis inhibition reporter | inhibition, % at 38.7 µM | actives 9.2% (n = 290,000) | AID 2315, 2010; in the data active means inhibition mostly above about 28%, no sharp cut-off; inactive means mostly below about 43%; further: 0% is about no effect
CHX counter = Cycloheximide Counterscreen for Small Molecule Inhibitors of Shiga Toxin. max response, %. actives 12% (n = 300,000). cell reporter, cycloheximide protein synthesis inhibition counterscreen. AID 2314, 2010; in the data active means max response mostly above about 13%, no sharp cut-off; inactive means mostly below about 14%; further: read at 38.3 µM for the half of the compounds with a filed dose; 0% is about no effect
Pf growth 48h = Primary qHTS for delayed death inhibitors of the malarial parasite plastid, 48 hour incubation | P. falciparum luciferase growth in erythrocytes, 48 h | Potency, µM (doses to about 28.7 µM), without a hit: at the top dose activity change, negative = inhibition, usual class: inhibitors | actives 5.9% (n = 310,000) | AID 504832, 2011; further: potency means the concentration at half of the fitted maximal effect; on the % scale 0 is the no-effect control and ±100 the full control effect
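Read-out is firefly luciferase luminescence from an integrated reporter in P. falciparum, so falling signal marks reduced parasite growth. Infected erythrocytes were at 2% hematocrit and 0.1% parasitemia (final) in Albumax-supplemented RPMI 1640.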
SARS PLpro yeast = qHTS of Yeast-based Assay for SARS-CoV PLP; Potency, µM (doses to about 32.9 µM), inactives show top-dose activity, positive = growth rescue, hits mostly activators; actives 0.19% (n = 330,000); S. cerevisiae expressing SARS-CoV PLpro, growth rescue; calls by dose curve; further: potency means the concentration at half of the fitted maximal effect; 0% is about no effect; nearly all actives have a fitted effect of over 55% in size
An asterisk follows results filed as active; i = inactive; ? = inconclusive; nt = no result shown; [ ] = remark or other dose. Unless noted, the call rests on the fitted dose curve; in most records, active means well fitted inhibition curve with a large enough effect; inconclusive means small, poorly fitted or top-dose-only effect, or another doubt; inactive means no such curve, though single readings can be large or run the other way.

SMILES	Pf growth 96h	NS1 inh	Shiga inhibitor	CHX counter	Pf growth 48h	SARS PLpro yeast
COc1ccc2sc(-c3ccccc3OC)c(-c3ccc4c(c3)OCCO4)c2c1	2.6µM*	nt	nt	nt	10µM*	-2%
O=C1C=C(c2cccc3c2oc2ccccc23)C[C@@H](c2ccc(F)cc2)C1	-18%	nt	nt	nt	2.3µM*	-2%
CCn1cc(/C=C(\NC(=O)c2ccccc2)C(=O)NCCCN2CCOCC2)c2ccccc21	41%	-3%	-5	-3	-9%	-5%
O=[N+]([O-])c1ccc(O)c(C=Nc2ccc3nc(-c4ccccc4)[nH]c3c2)c1	1.5µM*	-28%	70*	28*	-9%	-41%
Cc1ccc(NC(=O)CN2CCc3ccccc3C2)cc1F	12%	-5%	29	10	8%	-3%
COCCN(CC(=O)Nc1cccc(C)c1C)C(=O)c1oc2ccccc2c1C	nt	nt	nt	nt	nt	0%
CC(C)Cc1nc(N2CCC(C(N)=O)CC2)c2nnn(Cc3ccccc3)c2n1	10µM*	1%	14	0	15µM*	6%
N#CC1=C(N)OC2=C(C(=O)CC(c3ccco3)C2)C1c1ccc(OCc2c(F)cccc2Cl)cc1 (stereo not given)	26%	11%	11	5	?	-4%
Nc1c(N(Cc2ccco2)C(=O)COc2ccccc2F)c(=O)[nH]c(=O)n1Cc1ccccc1	-10%	nt	nt	nt	?	0%
Cc1cccc(NC(=O)NCC2CC2)c1	35%	-1%	37	14*	48%	-2%
CC(C)[C@H](CO)N(Cc1cccc(F)c1)c1nc(Nc2cccc(Cl)c2)c2ncn(C(C)C)c2n1	?	?	20	9	12µM*	2%
CCOC(=O)CSc1nc(C)c2cc(OC)ccc2n1	nt	-17%	72*	46*	4%	-4%
COc1cc2cc(CN(Cc3nnnn3Cc3ccco3)C3CCCCC3)c(=O)[nH]c2cc1OC	nt	-8%	-14	5	8.3µM*	4%
CC(=O)c1ccc(N2CCN(S(=O)(=O)c3c(C)[nH]c(C)c3C(=O)N3CCCC3)CC2)cc1	-45%	-15%	11	11	4%	-1%
COc1ccc(NC(=O)CN(C)C(=O)c2cc(-c3ccccc3)nc3ccccc23)cc1	-1%	nt	nt	nt	?	nt
Cc1ccc(C(=O)CCC(=O)Nc2ccccc2C)c(C)c1	131%	-2%	12	29*	62%	-4%
CCN1CCN(C(=S)Nc2ccc([N+](=O)[O-])cc2)CC1	12%	5%	17	21*	19%	-4%
N=c1c(C(=O)NCCN2CCOCC2)cc2c(=O)n3ccccc3nc2n1CCc1ccccc1	3.3µM*	-2%	13	8	3.3µM*	-4%
O=C(COC(=O)c1cc(Cl)nc(Cl)c1)Nc1ccc(Cl)c(S(=O)(=O)N2CCOCC2)c1	nt	nt	nt	nt	nt	-11%
O=C(O)Cc1sc(NCCc2ccccc2)nc1-c1ccc(F)cc1	-10%	10%	34	9	4%	-10%
CCOC(=O)c1ccc(NC(=O)CN2CCN(Cc3ccccc3)CC2)cc1	10%	-1%	-18	0	-20%	0%
COC(=O)c1ccc(/C=C/C(=O)O)cc1	84%	-2%	-1	-1	34%	0%
Cc1occc1-c1nnc(-c2cc([N+](=O)[O-])cc([N+](=O)[O-])c2)o1	29%	22%	18	11	10µM*	-5%
Cc1ccc(/C=C2\CCOC2=O)cc1	11%	-2%	15	12*	?	1%
Cn1cnnc1SCC(=O)Nc1ccc2nc(SCc3cccc4ccccc34)sc2c1	?	12%	-9	-4	nt	4%
SMILES	Pf growth 96h	NS1 inh	Shiga inhibitor	CHX counter	Pf growth 48h	SARS PLpro yeast
COc1ccccc1C(=O)Oc1cc(C)[nH]c(=O)c1[N+](=O)[O-]	23%	nt	-3	-5	13%	0%
COc1ccc(CCN2CC(C(=O)NCC(=O)Nc3ccc(F)c(F)c3)CC2=O)cc1OC (stereo not given)	?	nt	nt	nt	-19%	1%
Cc1ccc(C(CC(=O)N2CCNCC2)c2ccccc2)c(O)c1C (stereo not given)	?	-1%	-10	-3	?	-2%
CC(C)OC(=O)CSc1nnc(-c2cnccn2)n1C	10µM*	6%	11	4	4%	-6%
O=C(Oc1ccccc1N1C(=O)CCC1=O)c1ccco1	9.3µM*	5%	-9	1	-9%	-4%
C#CCOCCOCCOCCNc1nc(N2CCN(C(=O)Cn3cc(CCCN=C(N)N)nn3)CC2)nc(N2CCN(C(=O)[C@H]([C@@H](C)CC)n3cc(CCC(=O)O)nn3)CC2)n1	-15%	-1%	-13	-4	-11%	1%
Cc1ccc(C)c(S(=O)(=O)N2CCN(C(=O)c3cc(-c4cccs4)nn3-c3ccccc3)CC2)c1	13µM*	nt	nt	nt	7.4µM*	1%
O=C(Nc1ccccc1)OCCOc1ccc(Br)cc1	96%	-1%	2	-2	-14%	-1%
Cc1c(NC(=O)CSc2ncccn2)c(=O)n(-c2ccccc2)n1C	2%	nt	15	-3	-11%	2%
Cc1ccc(-c2[nH]c3ccccc3c2SCCNC(=O)c2cc3ccccc3oc2=O)cc1	5.9µM*	?	-20	-2	?	2%
CCOC(=O)C1(CCSC)NC(c2ccco2)C2C(=O)N(C)C(=O)C21 (stereo not given)	?	3%	-5	-2	6%	4%
N#CC(c1ccc(Cl)cc1)c1ccc2c(C(F)(F)F)cc(C(F)(F)F)nc2n1 (stereo not given)	2.6µM*	-169%	-5	-2	nt	-42%
COc1ccc(N(Cc2ccccc2)N=O)cc1	-12%	12%	nt	18*	0%	0%
CC1CCCC(C)N1C(=O)COC(=O)C1CCN(S(=O)(=O)c2c(Cl)cccc2Cl)CC1 (stereo not given)	?	nt	nt	nt	?	1%
S=c1[nH]nc(-c2ccncc2)n1/N=C/C(Cl)=C\c1ccccc1	63%	-3%	61*	24*	?	-2%
C/C=C/Cn1cccc(C(=O)Nc2ccc(OC)cc2)c1=O	105%	nt	44	22	i	-2%
CN(Cc1cccc(F)c1)C(=O)C1CC(=O)N(c2ccc3c(c2)OCCO3)C1 (stereo not given)	nt	nt	nt	nt	nt	-1%
O=C1C2C(C(=O)N1/N=C/c1cc(Br)cc([N+](=O)[O-])c1O)C1C=CC2C12CC2 (stereo not given)	12µM*	-21%	-7	2	?	-29%
Cc1cc(OCC(=O)Nc2ccc(S(=O)(=O)N3CCN(C)CC3)cc2)ccc1Br	6.6µM*	8%	-7	-3	12µM*	12%
CCOC(=O)NCCOc1ccc(Oc2ccccc2)cc1	nt	nt	30*	21*	nt	nt

Compound activity: PubChem, National Center for Advancing Translational Sciences (NCATS)
